ARNT TACC3 PPI: disruptors of human ARNT/TACC3 interaction; Q9Y6A5; AlphaScreen His-ARNT PAS-B/GST-TACC3 binding, luminescence; TACC3 fragment carries E629A point mutation; inhibition, % at 9.99 µM; 390,000 compounds, 0.66% hits; AID 623870;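 active means mean inhibition of replicates at least 50% and at least half of replicates each reaching 50%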;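 further: 0% = complete ARNT plus TACC3 wells and 100% = ARNT alone without TACC3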
HGIII-sPLA2 inh: Inhibits HGIII-sPLA2 liposome hydrolysis, primary screen; AID 743126; inhibition, % at 12.2 µM; 370,000 compounds, 0.56% hits; QFRET BODIPY PC-A2 liposome hydrolysis, fluorescence;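 active means inhibition above mean plus 3 SD of compounds lying within the high and low control bounds, cut at about 19% in these data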;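 further: 0% = median of test compound wells and 100% = no enzyme DMSO wells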
AI-2 QS modul: modulates the Vibrio harveyi AI-2 quorum sensing system; 300,000 compounds, 0.4% hits; activity change, % at 7.5 µM; Vibrio harveyi JMH597 AI-2 luminescence/OD600 ratio, 9 h; hits give low values; strain lacks LuxN and CqsS sensors; 0 = neutral-control median; in the data active means activity change below about -75%, passing the limit was not always enough;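 further: luminescence divided by OD600 gain over 9 h not by final OD600 alone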
Rin1 Abl inh: inhibitors of human Rin1-Abl protein interaction; P00519+Q13671; TR-FRET Rin1/Abl binding, biochemical; inhibition, % at 7.35 µM; 360,000 compounds, 0.4% hits; AID 588664; in the data active means inhibition above about 5%, passing the limit was not always enough
hGIII sPLA2 conf: human GIII-sPLA2 inhibition, confirmation. shares compounds with HGIII-sPLA2 inh. recombinant hGIII-sPLA2, BODIPY PC-A2 QFRET fluorescence. inhibition, % at 12.2 µM. 2,000 compounds, 34% hits. AID 743280;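 active means mean inhibition across triplicates above the hit cutoff set in the earlier primary screen, cut at about 19% in these data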;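 further: 0% = enzyme with DMSO and 100% = DMSO wells lacking enzyme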
BODIPY interf: optically interferes with 535nm fluorescence in sPLA2 counter-screen; shares compounds with HGIII-sPLA2 inh; BODIPY FL product fluorescence interference, QFRET; inhibition, % at 12.2 µM; 2,000 compounds, 8.5% hits;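 active means average inhibition above the solvent-only control mean plus 3 SD, cut at about 6% in these data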;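 further: 0% = DMSO with substrate plus product and 100% = DMSO with substrate alone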
535nm interf DR: interferes with 535nm fluorescence in dose response counter-screen. shares compounds with HGIII-sPLA2 inh. BODIPY FL product fluorescence interference, cell-free. IC50, µM. 240 tested, under 10 active. AID 743455;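 active means IC50 at or below 10 µM; inactive means IC50 above 10 µM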
Active calls of the source: *; . = no result shown. Only some compounds are listed: those with a hit (about 1.5% of all), similar ones and a draw of the others.

SMILES	ARNT TACC3 PPI	HGIII-sPLA2 inh	AI-2 QS modul	Rin1 Abl inh	hGIII sPLA2 conf	BODIPY interf	others
COc1ccc(/C=C2\SC(=O)N(CC(=O)NNC(=O)c3ccccc3O)C2=O)cc1OC	-2	21*	2	-3	17	2
COCC#Cc1ccc2c(c1)O[C@H](CN(C)C(=O)Nc1ccc(OC)cc1)[C@H](C)CN([C@H](C)CO)S2(=O)=O	2	.	.	.	.	.
O=S(=O)(c1cccc(C(F)(F)F)c1)N1CCN(C(=S)NC2CC2)CC1	-9	22*	17	1	17	-4
O=c1cc(-c2ccc(O)cc2)oc2c([C@@H]3O[C@H](CO)[C@@H](O)[C@H](O)[C@H]3O)c(O)c([C@@H]3O[C@H](CO)[C@@H](O)[C@H](O)[C@H]3O)c(O)c12	-5	2	18	1	.	.
CCc1cnc(Nc2nc(C(N)c3ccccc3Cl)cs2)nc1 (stereo not drawn)	.	26*	.	-1	3	-7
Cc1ccc(-n2c(SCC(=O)Nc3ccc(N4CCOCC4)cc3)nc3ccccc3c2=O)cc1	-7	17	17	-5	.	.
O=C(CSc1cccc[n+]1[O-])Nc1cc2c(cc1Cl)C(=O)c1ccccc1C2=O	.	19*	38	-4	-8	6.5*
O=C(NNc1nc(-c2ccccc2)cs1)c1ccc(F)cc1	4	36*	24	-4	46*	11*
CCN1CCN(/C=N/c2nc(C)cs2)CC1	-3	94*	11	1	6	-3
O=C(Nc1ccccc1F)N[C@@H]1CC[C@@H](CCNC(=O)C2CC2)O[C@@H]1CO	-39	.	.	.	.	.
N#Cc1ccc(C=NN2CCCCCC2)cc1	.	21*	.	-1	23*	2
O=C(NC1CCCCC1)N[C@H]1CC[C@@H](CC(=O)N2CCOCC2)O[C@@H]1CO	0	.	.	.	.	.
COc1ccc(NC(=O)Nc2ccc3c(c2)C(=O)N([C@H](C)CO)C[C@H](C)[C@@H](CN(C)S(=O)(=O)c2c(C)noc2C)OCCCC[C@@H](C)O3)cc1	3	.	.	.	.	.
S=c1[nH]nc(-c2ccccn2)n1/N=C/c1cccc2ccccc12	56*	21*	19	3	27*	5
Cc1ccc(NC(=S)NNC(=O)CSc2nnc(-c3ccc(Cl)cc3)n2C2CCCCC2)cc1	-1	23*	22	-2	30*	-8	535nm interf DR=>122
COc1cccc(NC(=O)CN2C(=O)NC(C)(C3CC3)C2=O)c1 (stereo not drawn)	15	-4	.	5	.	.
CCSC(=S)c1c(C)[nH]n(-c2ccccc2)c1=O	11	19*	-9	2	12	-1
CC1CCN(c2c([N+](=O)[O-])c(=O)oc3ccccc23)CC1	-3	21*	12	2	4	-1
O=C(N/N=C/c1cccc([N+](=O)[O-])c1)C1COc2ccccc2O1 (stereo not drawn)	5	-4	-2	2	.	.
CCc1nc(SCC(=O)Nc2ccc(N(C)C)cc2)c2ccccc2n1	1	22*	22	-7	23*	-1
Cc1ccc(S(=O)(=O)N(C)C)cc1NC(=S)NNC(=O)C1CC1	-1	30*	32	4	19	-1
O=C(Cc1cccs1)NNC(=S)NCc1ccc(Cl)cc1	6	19*	-3	-4	45*	0	535nm interf DR=>122
O=C1N(c2ccccc2)C(c2ccccc2)N2CCCN12 (stereo not drawn)	1	1	36	0	.	.
Cc1oc2nc(SCC(=O)NC3CCCCC3)nc(N)c2c1C	7	-4	5	-2	.	.
COCC#Cc1ccc2c(c1)O[C@H](CN(C)CC1CCOCC1)[C@H](C)CN([C@H](C)CO)S2(=O)=O	-2	.	.	.	.	.
C=CCN1C(=O)/C(=C\c2ccco2)C(C(=O)OC)=C1C	-4	21*	18	-1	7	-8
COc1ccc(NC(=O)Nc2ccc3c(c2)C(=O)N([C@H](C)CO)C[C@@H](C)[C@H](CN(C)S(C)(=O)=O)OCCCC[C@H](C)O3)cc1	9	.	.	.	.	.
Cc1cc(N2C3CCC2CC(O)(c2ccc(F)cc2)C3)nc(-c2ccccc2)n1 (stereo not drawn)	-3	-4	5	3	.	.
